# Measurements as given in the supplement of paper PMC7156485.
# ± gives the standard deviation of the averaged measurements.
# Test system: TDF
# Experiment: cell number relative to DMSO (% of DMSO); higher = more cells (less growth inhibition / toxicity)
# Conditions: concentration: 10 µM; 24 h
# In short: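 H1.0 nuclear intensity or cell number is stated as percent of the plate control, based on the median of replicates, and HCC1569 values were smoothed for positional effects. These came from HCC1569 and TDF cells treated with compounds at 10 µM for 24 h at 37 °C in triplicate, then fixed in 3.7% formaldehyde and stained with a rabbit anti-H1.0 antibody, an AlexaFluor 647 secondary and DAPI.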
# 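Also: TDF denotes transformed human dermal fibroblasts of mesenchymal origin.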
row,Structure (SMILES),cell number
1,"CCCCCC(=O)c1c(O)c(Cl)c(OC)c(Cl)c1O [1-(3,5-dichloro-2,6-dihydroxy-4-methoxyphenyl)-1-hexanone]",90
2,COc1c(N2CC3CCCNC3C2)c(F)cc2c(=O)c(C(=O)O)cn(C3CC3)c12.Cl (centres undefined) [Moxifloxacin.HCl],122
3,Nc1ncnc2c1nc(Sc1ccc(Cl)cc1)n2C1OC2COP(=O)([O-])OC2C1O.[Na+] (centres undefined) [8-(4-Chlorophenylthio)-cAMP sodium],106
4,CCCCC(C)(O)CC=CC1C(O)CC(=O)C1CCCCCCC(=O)OC (centres undefined) [Misoprostol],107
5,CN1CCC(=C2c3ccccc3C=Cc3ccccc32)CC1.Cl [Cyproheptadine hydrochloride],97.3
6,Cl.Clc1cccc(Cl)c1NC1=NCCN1 [Clonidine.HCl],100
7,CCCCNc1cc(C(=O)O)cc(S(N)(=O)=O)c1Oc1ccccc1 [Bumetanide],105 ± 2
8,"CCCCCCCCCCCCCC=CC(O)C(CO)N(C)C (centres undefined) [N,N-Dimethylsphingosine]",90.2
9,CCCCCCCC/C=C\CCCCCCCC(N)=O [(9Z)-9-octadecenamide],102
10,Cl.O=S(=O)(c1cccc2cnccc12)N1CCCNCC1,93.8
11,C=C1NC(=O)C2=C(CCSC2)N1,99.5
12,"COc1ccc(-n2[nH]c3c(cnc4ccccc43)c2=O)cc1 [2-(4-methoxyphenyl)-1H-pyrazolo[4,3-c]quinolin-3(2H)-one]",87.8
13,Cc1cc(Nc2cc(N3CCN(C)CC3)nc(Sc3ccc(NC(=O)C4CC4)cc3)n2)n[nH]1 [Tozasertib],46.5
14,COc1ccc(OC)c2c(=S)c3ccccc3[nH]c12,92
15,NC(=S)NN=Cc1ncccc1N [3-amino-2-pyridinecarbaldehyde thiosemicarbazone],41.7
16,CNC1C(OC2C(OC3C(O)C(O)C(N=C(N)N)C(O)C3N=C(N)N)OC(C)C2(O)C=O)OC(CO)C(O)C1O (centres undefined) [Streptomycin],103
17,O=c1c(-c2ccc(O)cc2)coc2cc(O)cc(O)c12 [Genistein],99 ± 4.5
18,COc1ccccc1N1CCN(CCN(C(=O)c2ccc(I)cc2)c2ccccn2)CC1.Cl [p-MPPI hydrochloride],96.3
19,"Cc1cc2cc3c(C)cc(=O)oc3c(C)c2o1 [4,5',8-Trimethylpsoralen]",102
20,CCCNC(C)C(=O)Nc1ccccc1C.Cl (centres undefined) [Prilocaine hydrochloride],107
21,COc1cc2ncnc(Nc3cccc(Cl)c3)c2cc1OC [Tyrphostin AG 1478],94.6
22,CC1=CCC2(C)CCC(O)(C(C)C)C2C(OC(=O)c2ccc(O)cc2)C1 (centres undefined) [Ferutinin],102
23,"CCCCCCCCCCCC=CC(C)(C)C=CCCCC(=O)O [7,7-Dimethyl-(5Z,8Z)-eicosadienoic acid]",101
24,CC(C)[N+]1(C)C2CCC1CC(OC(=O)C(CO)c1ccccc1)C2.[Br-] (centres undefined) [Ipratropium.Br],98
25,C#C[C@@]1(OC(C)=O)CC[C@H]2[C@@H]3CCC4=CC(=O)CC[C@@H]4[C@H]3CC[C@@]21C [(17beta)-17-ethynyl-3-oxoestr-4-en-17-yl acetate],96.8
26,Cl.Clc1cccc(Cl)c1NC1=NCCN1 [Clonidine hydrochloride],103
27,CN(C)CCC(c1ccc(Cl)cc1)c1ccccn1 (centres undefined) [Chlorpheniramine],98.1
28,Clc1ccccc1C(c1ccccc1)(c1ccccc1)n1ccnc1 [Clotrimazole],69.1
29,N[C@@H](CCCC(=O)O)C(=O)O [L-2-aminoadipic acid],109
